Source: PubChem BioAssay (NCI)
About 79,000 compounds went through this panel and 15% of them were active in at least one assay; those are over-represented in the sample as a whole. Active and inactive are the calls of the source. Rule as the data show it: active = growth inhibition above about 70%; inactive = the rest. Where a SMILES comes first, the peptide text is derived from it. [ ]: non-standard residue; d: D form. The star is where a group is joined. Ac5c = NC1(C(=O)O)CCCC1; Cbz = O=C(OCc1ccccc1)*

Columns and labels:
[1] = NCI Yeast Anticancer Drug Screen. Data for the rad50 strain (AID 155);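 also: 0% = growth of vehicle-only cultures of the same strain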; settings: S. cerevisiae rad50 strain growth inhibition; at 50.0 µM; hits give high values
How it was run: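 Genetically altered yeast (DNA repair pathway); compound treatment; growth inhibition vs vehicle ctrl.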

[2] = NCI Yeast Anticancer Drug Screen. Data for the mec2-1 strain (AID 157); settings: S. cerevisiae mec2-1 strain, at 50.0 µM, hits give high values
How it was run: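 Yeast mec2-1 mutant treated with compound. Readout: growth inhibition vs vehicle controls.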

[3] = NCI Yeast Anticancer Drug Screen. Data for the sgs1 mgt1 strain (AID 161);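 also: 0% = growth of cultures given vehicle only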; settings: S. cerevisiae sgs1 mgt1 strain, at 50.0 µM, hits give high values
How it was run: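 Inhibition of yeast growth, normalised to vehicle-treated controls, is reported for a strain bearing genetic alterations in DNA damage repair.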

[4] = NCI Yeast Anticancer Drug Screen. Data for the cln2 rad14 strain (AID 165);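 also: 0% = growth equal to vehicle treated cultures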; settings: S. cerevisiae cln2 rad14 strain, at 50.0 µM, hits give high values
How it was run: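 cln2 rad14 yeast strain; compound exposure; growth inhibition read vs vehicle controls.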

[5] = NCI Yeast Anticancer Drug Screen. Data for the bub3 strain (AID 167); settings: S. cerevisiae bub3 mutant strain, at 50.0 µM, hits give high values
How it was run: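 Yeast carrying a defined mutation is treated with each compound, and growth is compared with that of vehicle-exposed cells to give inhibition.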

[6] = NCI Yeast Anticancer Drug Screen. Data for the mlh1 rad18 strain (AID 175); settings: S. cerevisiae mlh1 rad18 strain growth inhibition; at 50.0 µM; hits give high values
How it was run: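 Yeast w/ defined DNA-repair lesions; compound exposure; growth vs vehicle controls → % inhibition.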

Measured: growth inhibition

CCCC(O)C(C)C(O)CC (stereo unspecified)
inactive: [1] -9.85% | [2] -30.4% | [3] -22.2% | [4] -3.45% | [5] 1.4% | [6] -1.45%

Cc1cc(C)c(C)c(CC(C)(CI)CI)c1C
inactive: [1] 20.3% | [2] -13.2% | [3] -4.7% | [4] 0.65% | [5] -8.05% | [6] -3.6%

C=C1[C@H](OCC(C)C)[C@@H](OC(=O)C(C)CC)[C@@H](O)C(C)(C)/C=C/[C@H](C)C(=O)[C@@]2(O)C[C@H](C)[C@H](O)[C@@H]2[C@H]1OC(=O)C(C)CC (stereo partly specified)
active: [3] 75.2% | [5] 73.7%
inactive: [1] 47% | [2] 46.6% | [4] 69.3% | [6] 58.1%

O=c1[nH]c2cc([N+](=O)[O-])ccc2nc1/C=C(\O)c1ccccc1
inactive: [1] -21.2% | [2] -18.4% | [3] -14.3% | [4] -3.7% | [5] -1.8% | [6] 3.3%

CC(=O)Nc1cc2c(cc1Cl)-c1ccc(Br)cc1C2
inactive: [1] 6.35% | [2] -12.8% | [3] -2.25% | [4] -23.4% | [5] 0.85% | [6] -19.7%

CC(C)(NC(=O)c1cc(Cl)c2ccccc2c1O)C(=O)O
inactive: [1] 4.4% | [2] 2.8% | [3] 27.7% | [4] 22.9% | [5] 8.6% | [6] 17.7%

O=C(Nn1c(-c2ccccc2)nc2ccccc2c1=O)c1cccc([N+](=O)[O-])c1
inactive: [1] -27.8% | [2] -33.9% | [3] -14.2% | [4] 5.5% | [5] 23.8% | [6] 3.85%

CNC(=O)N(c1ccccc1)C1CCCCC1
inactive: [1] 15.8% | [2] 13.8% | [3] -2.5% | [4] -65.5% | [5] 9.8% | [6] 1.15%

CN1CCC(OC(=O)C(O)C2CCCCC2)CC1 (stereo unspecified)
inactive: [1] 23.5% | [2] 23% | [3] 13.8% | [4] 31.2% | [5] 19.9% | [6] 41.8%

O=C1C2=C(c3ccccc31)C(c1ccc(Cl)cc1)N1C(=O)CCSC1=N2 (stereo unspecified)
inactive: [1] 24.7% | [2] 10.6% | [3] 1.9% | [4] 8.25% | [5] 27.1% | [6] 25.3%

Cc1ccc(/C=C2\CCCC(C(NO)c3ccc(C)cc3)C2=NO)cc1 (stereo unspecified)
inactive: [1] -10.9% | [2] -20.2% | [3] 3.1% | [4] 1.2% | [5] -6.6% | [6] -9.25%

CC(O)(C(=O)O)c1ccccc1O (stereo unspecified)
inactive: [1] -1.1% | [2] 1.7% | [3] 2.05% | [4] 3.3% | [5] 6.1% | [6] 6.75%

Nc1[nH]c(=O)ncc1-c1cccc(Cl)c1
inactive: [1] -6.45% | [2] -4.15% | [3] 11.6% | [4] -7.8% | [5] 5.2% | [6] 33.1%

O=[N+]([O-])c1ccc(-n2cccc2)cc1
inactive: [1] -0.55% | [2] 20% | [3] -0.55% | [4] 44.4% | [5] -0.75% | [6] -7.2%

O=C(Cl)c1cc(I)c(I)c(I)c1
inactive: [1] 41% | [2] 47.3% | [3] 54.3% | [4] 37.2% | [5] 53.2% | [6] 40%

CC1=C(C(=O)NCc2ccccc2)C(c2cccc([N+](=O)[O-])c2)C(C(=O)NCc2ccccc2)=C(C)N1
inactive: [1] 19.6% | [2] 17.2% | [3] 9.05% | [4] 22.7% | [5] 19.2% | [6] 33.7%

Cc1ccc(C2SCC(=O)N2c2ccc(-c3ccc(-n4c(-c5ccccc5)nc5ccccc5c4=O)cc3)cc2)cc1 (stereo unspecified)
inactive: [1] 14% | [2] 6% | [3] 33% | [4] -0.45% | [5] 45.8% | [6] 55.8%

COC1(OC)N=C(N)C2(C#N)/C(=N/N(C)C)CC(C)C12C#N (stereo unspecified)
inactive: [1] 11.9% | [2] 4.35% | [3] -18.4% | [4] -16.1% | [5] -22.8% | [6] -40.7%

ClCCCOCc1ccccc1
inactive: [1] 8.2% | [2] -13.2% | [3] 3.65% | [4] 16.4% | [5] 11.9% | [6] 6.3%

Nc1ncnc2c1ncn2C1C=CC(COS(N)(=O)=O)C1 (stereo unspecified)
inactive: [1] 13.2% | [2] 21.9% | [3] 0.7% | [4] 10.8% | [5] 13.9% | [6] 29.4%

CCOc1ccc(CCC(=O)O)cc1
inactive: [1] 3.55% | [2] -9% | [3] -1.65% | [4] 2.8% | [5] -6.1% | [6] 12.1%

CCCCCCCCCCCC(=O)Nc1ccc(NC(C)=O)cc1
inactive: [1] 8.25% | [2] 25.1% | [3] 22.6% | [4] -14% | [5] 24.9% | [6] 23.9%

c1ccc(-c2cc(-c3ccccc3)n(-c3ccccc3)c2-c2ccccc2)cc1
inactive: [1] 8.45% | [2] 5.85% | [3] 0.45% | [4] -5.35% | [5] 24.4% | [6] -3.35%

COC(=O)C(=O)C1(C)CCc2c(ccc3ccc(OC)cc23)C1=O (stereo unspecified)
inactive: [1] -32.8% | [2] -3.1% | [3] -5.9% | [4] -31.9% | [5] 19.9% | [6] -5.65%

CCOC(=O)/C=C(\CC(=O)OCC)Nc1ccc(OC)cc1
inactive: [1] 6.8% | [2] -21.1% | [3] 4.1% | [4] -13.2% | [5] -2.3% | [6] -15.9%

Clc1nc(N2CCCCC2)c2[nH]cnc2n1
inactive: [1] -35.2% | [2] -6.2% | [3] 6.75% | [4] -9.8% | [5] -1.6% | [6] -0.9%

C/C(=N/OCCC(=O)O)C1CC1
inactive: [1] -2.85% | [2] -1.65% | [3] -1.35% | [4] 11.8% | [5] 7.9% | [6] -17.6%

CCOC(=O)C1=CCOc2cc(N(C)C)ccc21
inactive: [1] -9.25% | [2] 9.15% | [3] -1.25% | [4] 32.4% | [5] 8.75% | [6] -6.9%

CC1(c2cccc3c2C2(O)C=CC4(CCC32)OCCO4)OCCO1 (stereo unspecified)
inactive: [1] -59.4% | [2] -41.2% | [3] -55.8% | [4] -27.6% | [5] -61.1% | [6] -26%

c1ccc(C(N=NC(c2ccccc2)c2ccccc2)c2ccccc2)cc1
inactive: [1] 4.4% | [2] -10.3% | [3] 3.75% | [4] -18.3% | [5] -21.8% | [6] 16.8%

Cc1cc2nc(N3CCCCC3)n(C3OC(CO)C(O)C3O)c2cc1C (stereo unspecified)
inactive: [1] 11% | [2] 10.2% | [3] -0.45% | [4] 10.7% | [5] -8.75% | [6] 13.8%

O=C1C(Cc2ccc(O)cc2)NC(=S)N1c1ccccc1 (stereo unspecified)
inactive: [1] 0.6% | [2] -9.85% | [3] 24.9% | [4] -2.75% | [5] 20% | [6] -19.8%

CC1=CC2=NC(=O)C(c3ccccc3)C(=O)N2C=C1 (stereo unspecified)
inactive: [1] -1.05% | [2] -27.4% | [3] -9.95% | [4] 12.8% | [5] 7.5% | [6] -19.8%

CC(CCCSC(=N)N)SC(=N)N (stereo unspecified)
inactive: [1] 4.9% | [2] -3.5% | [3] -0.3% | [4] 24.2% | [5] -2.2% | [6] 12.6%

O=C(CCCc1ccc([N+](=O)[O-])cc1)c1ccccc1
inactive: [1] -5.85% | [2] -5.55% | [3] 1.2% | [4] -28.4% | [5] 3.5% | [6] -4.65%

O=S1(=O)CCNc2ccccc2O1
inactive: [1] -3.15% | [2] -6.4% | [3] -3.55% | [4] -15.2% | [5] 7.2% | [6] 3.15%

O=C(O)CNC(=O)C1(NC(=O)CNC(=O)OCc2ccccc2)CCCC1 (Cbz-Gly-[Ac5c]-Gly-OH)
inactive: [1] 4.7% | [2] 20.3% | [3] 11.2% | [4] -2.3% | [5] -5.05% | [6] 18.3%

O=C(O)C(CO)c1ccccc1 (stereo unspecified)
inactive: [1] 0.15% | [2] -1.3% | [3] -4.55% | [4] -4.65% | [5] 10.6% | [6] -2.75%

CS(=O)(=O)CC(O)c1ccccc1 (stereo unspecified)
inactive: [1] 4.8% | [2] -3.2% | [3] 2.95% | [4] -12.7% | [5] 6.65% | [6] -21.4%

Oc1c(Cl)c(Cl)c(O)c2ccccc12
inactive: [1] -3.7% | [2] -0.95% | [3] 7.15% | [4] 44.2% | [5] 8.1% | [6] -52.9%

Cc1oc2nc(N(C)C)nc(Cl)c2c1C
inactive: [1] 7.15% | [2] 5.8% | [3] 8.25% | [4] 12.5% | [5] 22.1% | [6] -15%
